The record followed here is PubChem BioAssay (NCATS).

Assay [1] is described as follows: qHTS assay for small molecule antagonists of peroxisome proliferator-activated receptor delta signaling (AID 588535; active means well fitted inhibition curve with a large enough effect in the signal ratio, with a control signal flat, not every such curve was filed as active; the % refers to the signal ratio;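 on max response: cells co-treated with a PPAR-delta agonist as stimulator during compound exposure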). Conditions: HEK293T PPARd-UAS-bla, beta-lactamase FRET ratio, 18 h; 460 nm channel. The procedure, abridged:
(§1)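 GeneBLAzer PPAR-delta-UAS-bla HEK293T cells in medium with 2% charcoal/dextran FBS were preincubated 5 hrs at 37 C, then given compounds, incubated 18 hrs at 37 C, and read by CCF4 beta-lactamase fluorescence; IC50 from Hill fits.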

In assay [2] the target is Peroxisome proliferator-activated receptor delta (Homo sapiens) (UniProt Q03181). The assay is described as above. The note with it: HEK293T PPARd-UAS-bla, beta-lactamase FRET ratio, 18 h; series mostly up to 76.7 µM. In outline: as §1
Sequence of Peroxisome proliferator-activated receptor delta (Homo sapiens) (Q03181 whole entry, looked up): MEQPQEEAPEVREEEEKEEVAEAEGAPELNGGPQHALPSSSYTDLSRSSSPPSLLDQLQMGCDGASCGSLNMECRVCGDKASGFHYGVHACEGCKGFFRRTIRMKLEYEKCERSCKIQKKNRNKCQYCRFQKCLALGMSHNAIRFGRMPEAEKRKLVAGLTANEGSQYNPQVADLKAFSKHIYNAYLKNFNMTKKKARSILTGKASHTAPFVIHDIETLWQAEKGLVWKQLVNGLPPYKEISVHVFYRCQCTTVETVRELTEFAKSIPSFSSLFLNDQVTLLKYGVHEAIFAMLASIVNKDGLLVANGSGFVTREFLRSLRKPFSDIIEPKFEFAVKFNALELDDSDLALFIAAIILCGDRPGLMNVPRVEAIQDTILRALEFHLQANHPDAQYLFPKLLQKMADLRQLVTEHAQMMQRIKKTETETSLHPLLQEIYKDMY
In assay [3] the target is Peroxisome proliferator-activated receptor gamma (Homo sapiens) (UniProt P37231). The assay can be described thus: qHTS assay for small molecule agonists of peroxisome proliferator-activated receptor gamma signaling (AID 588536; active means well fitted curve in the direction sought with a large enough effect in the signal ratio, with a control signal flat, not every such curve was filed as active; the % refers to the signal ratio;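 further: 0% = DMSO basal wells and 100% = rosiglitazone at 2 µM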). The note with it: HEK293 PPARg-UAS-bla, beta-lactamase ratio, 16 h, percent of rosiglitazone response, DMSO as zero; series mostly up to 76.7 µM. The procedure, abridged: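 GeneBLAzer PPAR-gamma-UAS-bla HEK293 cells in 1% charcoal/dextran-treated FBS medium were treated 16 h at 37 C with compounds. Beta-lactamase activity was read by CCF4 ratio (460/530 nm). Response was normalized to 2 uM rosiglitazone (100%) and DMSO, then Hill-fitted for EC50 and efficacy.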
Sequence of Peroxisome proliferator-activated receptor gamma (Homo sapiens) (P37231 whole entry, looked up): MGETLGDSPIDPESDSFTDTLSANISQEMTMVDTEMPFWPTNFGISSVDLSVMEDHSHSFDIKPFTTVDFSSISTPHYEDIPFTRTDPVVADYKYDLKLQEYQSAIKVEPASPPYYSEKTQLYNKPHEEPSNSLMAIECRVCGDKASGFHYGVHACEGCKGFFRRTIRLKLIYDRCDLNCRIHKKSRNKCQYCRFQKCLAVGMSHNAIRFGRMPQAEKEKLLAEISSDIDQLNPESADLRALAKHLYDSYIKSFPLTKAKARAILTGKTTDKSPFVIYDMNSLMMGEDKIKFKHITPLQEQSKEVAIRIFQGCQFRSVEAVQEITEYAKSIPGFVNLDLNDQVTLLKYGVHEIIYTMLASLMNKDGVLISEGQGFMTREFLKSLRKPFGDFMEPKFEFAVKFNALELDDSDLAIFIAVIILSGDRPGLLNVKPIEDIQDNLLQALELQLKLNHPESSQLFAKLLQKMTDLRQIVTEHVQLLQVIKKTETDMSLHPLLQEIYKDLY

The target of assay [4] is Vitamin D3 receptor (Homo sapiens) (UniProt P11473). Put plainly: qHTS assay for small molecule antagonists of vitamin D receptor signaling (AID 588541).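 Further: receptor activated by calcitriol during compound treatment; on the % scale 0 is the no-effect control and ±100 the full control effect.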 Conditions: HEK293T VDR-UAS-bla, beta-lactamase ratio, antagonist mode; series mostly up to 76.7 µM. The procedure, abridged:
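VDR-UAS-bla HEK293T cells (2000/well, 2% charcoal-stripped FBS) were treated with titrated compounds plus 1-alpha,25-dihydroxyvitamin D3 (50 nM or 3 nM final) for 16 h at 37 C. CCF4 beta-lactamase fluorescence was read; Hill fits gave IC50.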

Assay [5] can be described thus: qHTS assay for small molecule agonists of retinoid X receptor alpha signaling (AID 588544). The note with it: HEK293T RXRa-UAS-bla, beta-lactamase reporter, 18 h; 530 nm emission.
Assay [6] has as its target Retinoic acid receptor RXR-alpha (Homo sapiens) (UniProt P19793). The description is as above. Conditions: HEK293T RXRa-UAS-bla, beta-lactamase reporter, 18 h; series mostly up to 76.7 µM.
In assay [7] the target is Thyroid hormone receptor beta (Homo sapiens) (UniProt P10828). The assay can be described thus: qHTS assay for small molecule agonists of thyroid hormone receptor beta signaling (AID 588545). Conditions: TR-UAS-bla GripTite HEK 293, beta-lactamase ratio, agonist mode, 18 h, percent of T3 response, DMSO as zero; series mostly up to 76.7 µM. In outline: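 Cells (2500/well) were seeded, incubated 4 hrs at 37 C, dosed with a compound series, incubated 18 hrs, loaded with CCF4 dye for 2 hrs at RT, then read for fluorescence. Data were scaled between DMSO (0%) and 10 nM T3 (100%).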
Sequence of Thyroid hormone receptor beta (Homo sapiens) (P10828 whole entry, looked up): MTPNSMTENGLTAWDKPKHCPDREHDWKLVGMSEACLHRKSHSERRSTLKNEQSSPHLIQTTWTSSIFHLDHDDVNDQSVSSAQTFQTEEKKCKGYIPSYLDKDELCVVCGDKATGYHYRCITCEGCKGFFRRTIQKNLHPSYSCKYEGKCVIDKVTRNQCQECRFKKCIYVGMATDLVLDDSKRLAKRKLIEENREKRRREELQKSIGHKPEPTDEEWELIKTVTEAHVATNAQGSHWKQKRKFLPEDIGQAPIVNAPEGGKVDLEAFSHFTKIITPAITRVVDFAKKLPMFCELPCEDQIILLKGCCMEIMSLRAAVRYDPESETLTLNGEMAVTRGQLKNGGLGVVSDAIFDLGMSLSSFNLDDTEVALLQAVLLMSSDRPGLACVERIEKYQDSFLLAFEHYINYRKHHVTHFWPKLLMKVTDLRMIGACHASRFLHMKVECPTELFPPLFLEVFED

For assay [8], the target named is Retinoic acid receptor RXR-alpha (Homo sapiens) (UniProt P19793). Put plainly: qHTS assay for small molecule antagonists of retinoid X receptor alpha signaling (AID 588546; active means well fitted inhibition curve with a large enough effect in the signal ratio, with a control signal flat, not every such curve was filed as active; the % refers to the signal ratio;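 further: cells stimulated with 9-cis-retinoic acid as agonist; on the % scale 0 is the no-effect control and ±100 the full control effect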). The note with it: HEK293T RXRa-UAS-bla, beta-lactamase ratio, antagonist mode. The procedure, abridged:
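Beta-lactamase reporter inhibition, read as CCF4 fluorescence ratio (ex 405, em 460/530 nm) after 2 h at RT. HEK293T UAS-bla cells, 2500/well, were stimulated with 9-cis-RA at 500 or 100 nM final alongside test compound for 18 h at 37 C.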

The target in assay [9] is Peroxisome proliferator-activated receptor alpha (Homo sapiens) (UniProt Q07869). The assay can be described thus: qHTS assay for small molecule agonists of the peroxisome proliferator-activated receptor alpha (PPARalpha) signaling pathway (AID 651778; active means well fitted curve in the direction sought with a large enough effect; an effect the other way counts as inactive or inconclusive; further: % of control where 0% means no effect). The note with it: PathHunter PPARalpha complementation, chemiluminescence, 6 h; stronger effect = higher value. The procedure, abridged: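 Cells plated at 2,000/well and held overnight at 37 C, 5% CO2, then compound added by pin tool for 6 hr; after PathHunter detection reagent and 60 min at room temperature, chemiluminescence from enzyme complementation was read.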
Sequence of Peroxisome proliferator-activated receptor alpha (Homo sapiens) (Q07869 whole entry, looked up): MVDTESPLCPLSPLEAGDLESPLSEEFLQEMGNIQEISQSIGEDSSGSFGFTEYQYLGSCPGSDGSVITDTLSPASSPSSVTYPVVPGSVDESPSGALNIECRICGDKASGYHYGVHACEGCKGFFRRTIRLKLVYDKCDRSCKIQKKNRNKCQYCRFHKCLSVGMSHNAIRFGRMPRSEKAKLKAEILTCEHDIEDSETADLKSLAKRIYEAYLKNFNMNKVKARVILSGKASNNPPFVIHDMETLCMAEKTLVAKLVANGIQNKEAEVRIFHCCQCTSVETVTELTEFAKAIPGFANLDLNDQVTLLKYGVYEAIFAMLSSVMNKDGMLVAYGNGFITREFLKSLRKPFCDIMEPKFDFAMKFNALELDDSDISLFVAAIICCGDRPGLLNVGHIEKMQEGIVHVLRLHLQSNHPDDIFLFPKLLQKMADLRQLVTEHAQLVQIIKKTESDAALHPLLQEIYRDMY

Assay [10] in a line: qHTS assay for cell viability of HEK293 cells (AID 743288; active means well fitted curve in the direction sought with a large enough effect; an effect the other way counts as inactive or inconclusive; further: on the % scale 0 is the no-effect control and ±100 the full control effect; nearly all actives have a fitted effect of over 50% in size). Conditions: ATP luminescence (CellTiter-Glo), 18 h; max response: stronger effect = lower value. The procedure, abridged:
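Parental HEK293 cells were seeded at 2,000 cells/well, rested at least 5 h at 37 C, then exposed to compounds in DMSO for 18 h at 37 C. Viability was read as ATP-dependent luciferase luminescence after 30 min at room temperature.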

For assay [11], the target named is ATP-dependent 6-phosphofructokinase (Trypanosoma brucei brucei) (UniProt O15648). The assay can be described thus: qHTS Assay to Find Inhibitors of T. brucei phosphofructokinase: hit validation (AID 492961; active means well fitted curve in the direction sought with a large enough effect; an effect the other way counts as inactive or inconclusive;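 further: luminescence reports ADP formed as PFK phosphorylates fructose-6-phosphate with ATP; on the % scale 0 is the no-effect control and ±100 the full control effect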). The note with it: T. brucei PFK, ADP-Glo luminescence; series mostly up to 51.4 µM. In outline:
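Percent activity derived from corrected luminescence, normalized between 0x and 1x enzyme controls, then fitted to concentration-response curves. Conditions: 1.25 nM PFK, 0.1 mM ATP, 0.5 mM F6P, 45 min RT.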

Where “and” joins values, the source holds several entries; their conditions need not be identical. Equal entries are not always repeated. Records with an inconclusive call do not appear. Calls of active or inactive are those of the source. Unless noted, the call rests on the fitted dose curve.

Sequence of Vitamin D3 receptor (Homo sapiens) (P11473 whole entry, looked up): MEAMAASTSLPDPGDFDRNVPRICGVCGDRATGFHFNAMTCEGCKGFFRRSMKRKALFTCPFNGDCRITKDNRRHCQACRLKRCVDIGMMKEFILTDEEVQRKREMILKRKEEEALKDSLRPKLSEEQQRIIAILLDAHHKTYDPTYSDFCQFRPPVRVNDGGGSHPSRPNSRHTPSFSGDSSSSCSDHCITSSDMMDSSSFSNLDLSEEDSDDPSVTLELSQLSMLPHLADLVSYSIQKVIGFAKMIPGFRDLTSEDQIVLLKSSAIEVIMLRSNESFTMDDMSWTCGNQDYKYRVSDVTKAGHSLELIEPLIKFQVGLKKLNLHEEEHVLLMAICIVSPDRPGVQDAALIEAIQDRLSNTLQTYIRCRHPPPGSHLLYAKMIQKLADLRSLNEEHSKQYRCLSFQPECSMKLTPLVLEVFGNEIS
Sequence of Retinoic acid receptor RXR-alpha (Homo sapiens) (P19793 whole entry, looked up): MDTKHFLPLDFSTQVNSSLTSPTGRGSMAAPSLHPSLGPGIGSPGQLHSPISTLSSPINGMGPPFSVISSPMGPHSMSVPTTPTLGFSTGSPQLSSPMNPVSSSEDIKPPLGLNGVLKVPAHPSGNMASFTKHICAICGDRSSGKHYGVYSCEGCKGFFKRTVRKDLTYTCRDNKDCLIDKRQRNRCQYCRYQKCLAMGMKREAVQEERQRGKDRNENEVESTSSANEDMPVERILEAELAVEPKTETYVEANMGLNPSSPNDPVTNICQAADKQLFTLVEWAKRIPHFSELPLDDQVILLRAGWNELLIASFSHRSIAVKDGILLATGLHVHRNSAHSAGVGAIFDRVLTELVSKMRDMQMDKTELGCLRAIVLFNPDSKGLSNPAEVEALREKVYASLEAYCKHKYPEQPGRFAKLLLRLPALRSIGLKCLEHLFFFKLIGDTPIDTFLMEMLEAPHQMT
Sequence of ATP-dependent 6-phosphofructokinase (Trypanosoma brucei brucei) (O15648 whole entry, looked up): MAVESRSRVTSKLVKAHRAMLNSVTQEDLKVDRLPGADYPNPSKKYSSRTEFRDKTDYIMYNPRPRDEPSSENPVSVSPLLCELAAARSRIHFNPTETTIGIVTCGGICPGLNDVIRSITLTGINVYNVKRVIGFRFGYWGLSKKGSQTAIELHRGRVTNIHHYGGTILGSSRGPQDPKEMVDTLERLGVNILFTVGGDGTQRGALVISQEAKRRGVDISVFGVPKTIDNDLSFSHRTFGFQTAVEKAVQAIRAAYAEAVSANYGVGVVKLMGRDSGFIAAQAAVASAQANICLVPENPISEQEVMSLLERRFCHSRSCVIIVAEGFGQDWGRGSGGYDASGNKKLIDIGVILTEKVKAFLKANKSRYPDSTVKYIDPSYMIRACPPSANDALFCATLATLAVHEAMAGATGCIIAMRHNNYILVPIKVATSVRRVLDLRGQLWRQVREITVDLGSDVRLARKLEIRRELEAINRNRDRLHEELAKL

As to `CC(C)(C)C(=O)C(Oc1ccc(Cl)cc1)n1cncn1` (centres undefined), the max response in [1] was -36.1% and 32.9%; in [5], 16% and -16.7%; in assay [8] it was 0.375% (inactive) and -49.7% (inactive); in assay [9], 1.14% (inactive) and -0.0791% (inactive); in [10], -10.8% (inactive) and -21.2% (inactive). For the same compound, the Potency result in assay [2] and in [6] was “inactive” throughout. In addition, the result in [3], in [4] and in assay [7] was inactive.

In the case of `CC(C)Nc1nc(Cl)nc(NC(C)C)n1`, the max response was 16.2% in assay [1]; 7.09% in assay [5]; -2.39% (inactive) in assay [8]; -0.58% (inactive) in assay [9]; -5.95% (inactive) in assay [10]. Besides, the Potency entry in assay [2] and in assay [6] was “inactive” throughout. The outcome in [3], in assay [4] and in [7] was inactive.

As to `CCS(=O)CCSP(=O)(OC)OC` (centres undefined), the max response is 34.5% in [1]; -13.5% in assay [5]; 8.07% (inactive) in assay [8]; -0.0185% (inactive) in assay [9]; -4.96% (inactive) in [10]. Also, the Potency result in [2] and in assay [6] was “inactive” throughout. For the same compound, the result in [3], in assay [4] and in [7] was inactive.

As for `CCC(=O)Nc1ccc(Cl)c(Cl)c1`, the result in [3], in assay [4] and in assay [7] was inactive. In addition, the max response in assay [5] is 4.16%; in [8], -5.6% (inactive); in assay [9], -0.456% (inactive); in assay [10], 1.17% (inactive). The Potency entry in assay [6] is “inactive”.

In the case of `C=CC1CN2CCC1CC2C(OC(=O)OCC)c1ccnc2ccc(OC)cc12` (centres undefined), the Potency entry in assay [11] is “inactive”.
